# Compound activity (PubChem)
# PP1 counter: PP1-alpha phosphatase inhibitors, primary screen, counter-screen for PP5 inhibitor project, biochemical, fluorescence, OMFP substrate, single point | Serine/threonine-protein phosphatase PP1-alpha catalytic subunit (Homo sapiens), P62136 | purified PP1alpha | inhibition, % at 6.7 µM | 0.9% of 320,000 active | AID 2235, 2010;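 active = inhibition above the mean inhibition of all tested compounds plus 3 SD, computed separately for each screening campaign, cut at about 15% in these data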
# PP5 primary: PP5 phosphatase inhibitors, primary screen, biochemical, fluorescence. purified PP5c, OMFP substrate fluorescence. inhibition, % at 6.7 µM. 0.18% of 320,000 active;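 active = inhibition above the campaign's mean inhibition across all tested compounds plus 3 SD, cut at about 9.5% in these data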;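 note: 0% = DMSO only and 100% = 100 µM cantharidin control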
# proKLK7 act: proKLK7 zymogen activators, primary screen, biochemical, fluorescence intensity; purified proKLK7, EDANS-DABCYL substrate fluorescence; 100% is mature enzyme control, 0% vehicle; 0.9% of 370,000 active; activation, % at 7 µM;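 active = activation above the mean of all tested compounds plus 3 SD, computed per campaign excluding outliers beyond control limits, cut at about 13% in these data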
# PG9 binder: binders of HIV-1 gp120 antibody PG9, primary screen, biochemical, TR-FRET; HIV-1 gp120 / PG9 antibody interaction; TR-FRET gp120-PG9 antibody binding; inhibition, % at 6.7 µM; 0.43% of 360,000 active; AID 624416, 2012; in the data active = inhibition above about 8.5%
# JMJD2C inh: inhibitors of GASC-1 histone demethylase, primary screen, biochemical, fluorescence, DELFIA europium; Lysine-specific demethylase 4C (Homo sapiens), Q9H3R0; GST-JMJD2C(1-420) H3K9me3 demethylation; inhibition, % at 2.35 µM; 0.069% of 330,000 active;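 active = more than half of a compound's replicate wells show inhibition beyond 50%, single wells judged on their own value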;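 note: signal counts dimethyl H3K9 product captured on neutravidin plate; 0% = median of DMSO wells and 100% = 0.3 times that DMSO median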
# Target sequence (Q9H3R0 1-420 limits assumed): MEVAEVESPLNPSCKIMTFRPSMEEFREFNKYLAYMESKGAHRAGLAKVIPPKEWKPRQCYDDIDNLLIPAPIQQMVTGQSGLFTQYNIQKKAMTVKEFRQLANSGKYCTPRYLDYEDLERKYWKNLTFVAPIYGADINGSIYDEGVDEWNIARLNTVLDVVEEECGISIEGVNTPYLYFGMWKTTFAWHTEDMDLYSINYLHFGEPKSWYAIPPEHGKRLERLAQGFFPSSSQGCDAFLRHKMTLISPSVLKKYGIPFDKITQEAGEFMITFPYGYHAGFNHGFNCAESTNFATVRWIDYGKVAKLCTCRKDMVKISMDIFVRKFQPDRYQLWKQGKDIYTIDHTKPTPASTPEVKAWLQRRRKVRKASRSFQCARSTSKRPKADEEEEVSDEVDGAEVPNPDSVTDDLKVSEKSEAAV
# NR1D1 modulator: modulators of Rev-erb alpha DNA binding, primary screen, biochemical, FITC-DNA, fluorescence polarization, uHTS; Nuclear receptor subfamily 1 group D member 1 (Homo sapiens), P20393; Rev-erbα–FITC-DNA binding, 90 min; activity, % at 10 µM; 0.79% of 370,000 active;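 active = activity above about 14%, limit read from the data; passing the limit was not always enough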;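 note: 0% = DMSO wells with 35 nM protein and 100% = DMSO wells with 750 nM protein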
# Active calls of the source: *; · = not tested or not shown; ! = a repeat was not active. Hits are enriched below; roughly 2.8% of the tested compounds scored in any of these assays.
SMILES,PP1 counter,PP5 primary,proKLK7 act,PG9 binder,JMJD2C inh,NR1D1 modulator
O=C(Nc1ccc(Cl)cc1)N1CCN(c2ccccc2)CC1,0.5,2.3,0.0,-1.8,51.9*,1.6
O=C(O)c1cccc(CSc2nc(-c3ccc(Cl)cc3)cc(C(F)(F)F)n2)c1,16.6*,6.1,0.3,0.3,4.8,-3.1
Cn1c(O)c(C2=c3ccccc3=NC2=O)[nH]c1=S,5.7,4.1,0.4,-2.6,-8.6,0.3
O=C(Nc1ccc(N2CCCC2)c(Cl)c1)c1cccc(-c2cc3ccccc3oc2=O)c1,15.7*,1.5,-0.9,-1.0,8.1,1.8
O=C(C1=C(O)C(=O)N(CCCN2CCOCC2)C1c1ccncc1)c1cc2ccccc2o1 (stereo not drawn),·,·,·,·,-8.0,·
CCOc1ccc(C2C(C(=O)c3ccc(C)o3)=C(O)C(=O)N2c2nc(C)c(C(=O)OC)s2)cc1 (stereo not drawn),17.0*,2.6,0.7,0.2,0.7,0.2
O=C(CSc1ccc(Cl)cc1)Nc1ccccc1N1CCN(C(=O)c2ccc(Cl)cc2)CC1,15.2*,1.1,0.1,0.5,-7.9,4.6
CCCCOCCCNC(=O)C[C@@H]1C(=O)N(Cc2ccc(OC)cc2)/C2=C/CCCCC[C@@]21C(=O)OCC,·,·,0.8,·,·,2.2
CCOC(=O)Nc1cc(C)c(Cl)cc1OC,-3.0,-1.8,0.0,0.8,51.0*,8.1
C[C@@H]1C(=O)N2N=Cc3cc4ccccc4cc3[C@H]2N2N=Cc3cc4ccccc4cc3[C@@H]12,·,·,-0.6,·,·,-2.6
COc1cc(/C=N/NC(=O)c2nnn(-c3nonc3N)c2-c2cccs2)ccc1O,0.6,1.5,-0.1,-2.2,3.7,0.6
CC(C)CNC(=O)c1coc(=O)c(Br)c1,-1.1,4.1,27.4*,-0.3,7.8,-1.0
COC(=O)/C(=C\c1c[nH]c2ccccc12)NC(C)=O,15.8*,2.2,0.2,-1.9,-31.2,6.5
Cc1ccsc1/C=C1\Oc2cc(OCC(=O)c3ccccc3)ccc2C1=O,16.4*,1.4,-0.4,-1.1,1.9,-19.4
CC(=O)Nc1cccc(-c2cc3c(c4c2ccn4C)C2CCC3O2)c1 (stereo not drawn),·,·,2.1,1.0,·,-8.0
Nc1ccn([C@@H]2O[C@H](C(=O)N[C@H](Cc3ccccc3)C(=O)NCC(F)(F)F)[C@@H](O)[C@H]2O)c(=O)n1,·,·,0.0,-1.0,·,-5.9
CCC(Sc1nc2ccsc2c(=O)n1Cc1ccc(C(=O)O)cc1)C(=O)Nc1ccc(C)c(Cl)c1 (stereo not drawn),16.6*,3.3,0.3,1.9,8.5,-5.1
COc1cc([N+](=O)[O-])cc(/C=N/NC(=O)c2ccc(NC(=O)c3ccc(C)cc3)cc2)c1O,·,·,1.2,-1.4,-35.0,-1.4
COc1ccc(C)cc1S(=O)(=O)NCCN1CCOCC1,0.8,-0.8,0.3,-0.9,52.3,6.1
Cc1ccc(CN(C(=O)Cn2nnc3ccccc32)C(C(=O)NCc2ccco2)c2cccs2)cc1 (stereo not drawn),16.6*,5.2,0.0,-1.8,-9.8,-4.5
CC(C)(S)C(=O)N[C@@H](CS)C(=O)O,·,·,·,·,·,8.4
Cc1ccc(C(=O)NN2CC(O)=C(c3nc(-c4cccc([N+](=O)[O-])c4)cs3)C2=N)cc1,17.4*,3.2,-0.5,1.3,7.1,-7.6
NS(=O)(=O)c1ccc(CCNC(=O)CSc2ccccc2)cc1,6.0,-11.0,0.5,1.7,50.8*,-6.4
COC(=O)[C@]12C[C@H](CC(=O)NCCC(C)C)C(=O)N(CCC3=CCCCC3)C1=C[C@H](C1CCCC1)O[C@@H]2C,·,·,0.5,·,·,5.7
CC1(C)Cc2c(C#N)c(N3CCN(C(=O)c4ccccc4Cl)CC3)nc(-c3ccco3)c2CS1,17.4*,3.6,-4.0,1.6,-0.4,4.7
Nc1c(Cl)ncnc1NCc1cccnc1,-0.8,-0.2,-0.1,1.0,54.6*,-2.0
Cc1ccc(F)cc1C(=O)N1CCCC(c2nc(-c3cccs3)no2)C1 (stereo not drawn),·,·,-0.5,·,·,0.6
O=C1/C(=C/c2ccc(N3CCOCC3)o2)SC(=Nc2ccccc2)N1CCc1c[nH]c2ccccc12,34.4*,4.6,·,·,-10.0,·
